Molecules are shown by their SMILES. Inconclusive results are not listed. Where a call stands in place of a potency, no number is given. Unmarked numbers belong to inactive results. Activity calls are given as the source filed them. Calls come from the whole dose curve; as a rule, active = well fitted cell-killing curve with a large enough effect in the repeat runs; inconclusive = weak or mixed curves, or effect the other way; inactive = no such curve, though single readings can be large or run the other way.

The test can be described thus: qHTS assay to identify small molecule antagonists of the retinoid-related orphan receptor gamma (ROR-gamma) signaling pathway - cell viability counter screen (AID 1159520). Note: nearly all actives have a fitted effect of over 50% in size. The conditions noted are these: Tet-on RORgamma CHO cells viability, ATP luminescence, 16 h; series mostly up to 92.4 µM; activity, negative = cytotoxicity: at the top concentration. The text has this: U.S. Tox21 Program National Center for Advancing Translational Sciences [NCATS] NIH Chemical Genomics Center [NCGC] U.S. Environmental Protection Agency [EPA] National Institutes of Environmental Health Sciences [NIEHS] National Toxicology Program [NTP] U.S. Food and Drug Administration [FDA] Tox21 Assay Overview: Nuclear steroid hormone receptors are involved in many biological processes including inflammatory responses, cell proliferation, and apoptosis. Environmental factors or compounds disrupting these nuclear receptor pathways and gene expression may promote susceptibility to immunotoxicants and autoimmune diseases. One important group of these expression factors are the retinoid-related orphan receptors. To assess compounds that may interfere with the retinoid-related orphan receptor gamma (ROR-gamma) transcription factor, a cell-based luciferase assay was used. The CHO cell-based assay utilizes a TET-inducible ROR expression factor and ROR response element-LUC reporter gene. Reporter gene activity was induced using Doxycycline Hyclate and measured after 16 hr incubation. Tet-on ROR gamma CHO cells were used to screen against the Tox21 10K compound library for cytotoxicity by measuring the viability of the cells based on the quantitation of the ATP.
Tox21 Assay Protocol Summary: Tet-on ROR gamma CHO cells were dispensed at 1,000 cells in 4 uL of culture medium per well into white wall/solid bottom 1536-well plates using a Multidrop Combi (Thermo Scientific, Waltham, MA) dispenser. Following incubation at 37 C and 5% CO2 for 4 hr, 23 nL of compounds dissolved in DMSO, positive controls or DMSO only were transferred by a Pintool station (Kalypsys, San Diego, CA) and after 2 hr incubation at 37 C, one ul of 1 uM (final concentration) of Doxycycline Hyclate was added to all the wells by using a Flying Reagent Dispenser (FRD) (Aurora Discovery, San Diego, CA). After 16 hr incubation at 37 C and 5% CO2, 5 uL of CellTiter-Glo reagent (Promega Corporation, Madison, WI) was added to each assay plate using FRD. After 30 min incubation at room temperature, luminescence was quantified on a ViewLux plate reader (Perkin Elmer, Waltham, MA).
As for `CC1C=[C-]C=C1.[C-]#[O+].[C-]#[O+].[C-]#[O+].[Mn]`, the Potency entry is “inactive”. As for `CC(C)NC(=O)N1CC(=O)N(c2cc(Cl)cc(Cl)c2)C1=O`, the Potency result is “inactive”. In the case of `NCC(O)c1ccc(O)cc1` (stereo not given), the Potency result is “inactive”. Still for that read-out and setting: for `CC1OC(C)OC(C)O1` (stereo not given) the value was “inactive”; for `Cc1cccc([N+](=O)[O-])c1`, “inactive”; for `C#CC(C)(C)NC(=O)c1cc(Cl)cc(Cl)c1`, “inactive”. Turning to `CCCCOC(=O)c1ccccc1C(=O)OCCCC`, the Potency result is “inactive”. Still for that read-out and setting: as for `O=c1[nH]c2ccccc2c(=O)o1`, the entry is “inactive”; as for `COP(N)(=O)SC` (stereo not given), “inactive”.

For `CC(Oc1ccc(Cl)cc1Cl)C(=O)O` (stereo not given), the Potency entry was “inactive”. On the same count and under the same terms, as for `CC(C)N1C(=O)c2ccccc2NS1(=O)=O`, the entry is “inactive”; as for `O=C(NC(=O)c1c(F)cccc1F)Nc1cc(Cl)c(OC(F)(F)C(F)C(F)(F)F)cc1Cl` (stereo not given), “inactive”; as for `CCOP(=S)(OCC)Oc1cnc2ccccc2n1`, “inactive”.

As to `O=[N+]([O-])c1ccc([As](=O)(O)O)cc1`, the Potency entry is “inactive”. Regarding `NCCc1ccc(O)cc1`, the Potency result is “inactive”. On the same count and under the same terms, for `Clc1ccccc1Cl` the value was “inactive”; for `CCCCCCCCCl`, “inactive”. Regarding `CN(C)N=O`, the “activity, negative = cytotoxicity” value was 8.56%.

For `[O-][Cl+2]([O-])O`, the Potency result is “inactive”. Same read-out and setting: for `c1ccc2c(c1)Oc1ccccc1O2` the value was “inactive”; for `O=[N+]([O-])c1ccc(Oc2ccc(Cl)cc2Cl)cc1`, “inactive”. The same measure, in the same setting: for `CC(NC(C)(C)C)C(=O)c1cccc(Cl)c1` (stereo not given) the value was “inactive”; for `O=S(=O)(c1ccc(O)cc1)c1ccc(O)cc1`, “inactive”.

Consider `ClCCBr`, for which the Potency result is “inactive”. For `OCCN(CCO)CCO`, the Potency result was “inactive”. As to `CCOP(OCC)OCC`, the Potency entry was “inactive”. The same measure, in the same setting: as for `Cc1cc(Cl)ccc1O`, the entry is “inactive”; as for `CCOP(=S)(OCC)SCCSCC`, “inactive”; as for `Clc1cccc(Cl)c1Cl`, “inactive”. On to `COC(=O)NS(=O)(=O)c1ccc(N)cc1`, for which the Potency result was “inactive”.

For the compound `Clc1ccc(Cl)cc1`, the Potency result is “inactive”.

On to `c1ccc2c(c1)oc1ccccc12`, for which the Potency entry was “inactive”. Still for that read-out and setting: for `[N-]=[N+]=[N-]` the value was “inactive”. For the compound `O=C(O)c1ccccn1`, the Potency result was “inactive”. Still for that read-out and setting: for `CCC(C)(CC)c1cc(NC(=O)c2c(OC)cccc2OC)on1` the value was “inactive”. Same read-out and setting: as for `CC(C)OC(=O)Nc1cccc(Cl)c1`, the entry is “inactive”; as for `CCC12COCN1COC2`, “inactive”. The same measure, in the same setting: as for `CC(C)(Cl)Cl`, the entry is “inactive”; as for `CC(C)OC(=O)Nc1ccccc1`, “inactive”.

Consider `Nc1ccc(Oc2ccc(N)cc2)cc1`, for which the Potency result is “inactive”.

Values taken from PubChem BioAssay (Tox21).
